Reference: PubChem BioAssay AID1159580 (chemical genetic matrix, 2015)
The whole screen tested about 5,500 compounds, of which about 2,000 (36%) were called active. About 18% were inconclusive and are not listed. Cut-off read from the data, not from the text of the source: active = normalized growth mostly below about 0.91 (no sharp cut-off); inconclusive = no clear call, values can overlap the other calls; inactive = mostly above about 0.92. This is one part of the list.

Experiment: chemical genetic growth profiling, strain panel (AID 1159580);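 note: tested at 20 µM; growth read once vehicle control cultures reached saturation at 30 °C; 1 = growth at the plate median or of vehicle wells; lower values mean less growth of the strain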
Details: S. cerevisiae deletion strains, growth OD
[1] = locus YAL040C, strain CLN3, stronger effect = lower value
[2] = locus YDR363W, strain ESC2, stronger effect = lower value
[3] = locus YER002W, strain NOP16, stronger effect = lower value
[4] = locus YNL175C, strain NOP13, stronger effect = lower value
[5] = locus YNL197C, strain WHI3, stronger effect = lower value
[6] = locus YNL224C, strain SQS1, stronger effect = lower value
[7] = locus YOR083W, strain WHI5 (second series), stronger effect = lower value

Measured: normalized growth

O=C(O)[C@H]1NCCC[C@H]1C(=O)O
inactive: [1] 1.06 | locus YCL061C, strain MRC1 (second series), stronger effect = lower value 0.986 | locus YDR150W, strain NUM1, stronger effect = lower value 1.01 | [2] 0.991 | [3] 0.993 | locus YMR263W, strain SAP30, stronger effect = lower value 0.99 | locus YMR307W, strain GAS1, stronger effect = lower value 0.991 | locus YNL128W, strain TEP1, stronger effect = lower value 0.994 | [4] 1 | [5] 0.982 | [6] 0.999 | [7] 0.984 | locus YPL055C, strain LGE1, stronger effect = lower value 1 | locus YPL241C, strain CIN2, stronger effect = lower value 0.996

N[C@@H](CS(=O)O)C(=O)O
inactive: [1] 0.98 | [2] 1.01 | [3] 0.98 | locus YGR078C, strain PAC10, stronger effect = lower value 1.01 | locus YGR229C, strain SMI1, stronger effect = lower value 0.954 | [4] 0.987 | [5] 1.02 | [6] 1.02 | [7] 1.02
